Screening results: PubChem BioAssay, Columbia University Molecular Screening Center
Only some compounds are listed: those with a hit (about 1.4% of all), similar ones and a draw of the others.
NFkB transloc inh: inhibitors of IL-1B driven NFkB p65 nuclear import, primary screen, imaging, HUVEC, IL-1B stimulus, high-content imaging | HUVEC IL-1B NFkB p65 nuclear translocation imaging | inhibition, % at 2 µM | 94,000 tested, 0.43% active | AID 796, 2007;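 active means inhibition above about 30% together with a positive call from visual inspection of the well image, limit read from the data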;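 further: nuclear over cytoplasmic p65 intensity ratio measured by imaging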
NFkB transloc pot: enhancers of NFkB p65 translocation in HUVEC – imaging, IL-1B stimulus, high-content imaging, primary screen; HUVEC IL-1B NFkB p65 nuclear translocation imaging; activation, % at 2 µM; 94,000 tested, 0.3% active;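 active means activation above 40%, about the mean plus 3 SD, also judged a hit on visual image review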;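 further: percent activation is computed from the nuclear over cytoplasmic p65 intensity ratio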
Insulin prom inh: inhibitors of insulin promoter-driven GFP, primary screen, imaging, TRM-6 cells (human fetal islet line), eGFP reporter, cell count; reporter expression induced with tamoxifen; 130,000 tested, 0.9% active; inhibition, % at 2 µM; AID 1273, 2008;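 active means inhibition above the mean plus 3 SD, with well images judged a real hit on visual review, cut at about 60% in these data, passing the limit was not always enough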
IL1B cytotox: cytotoxicity in IL-1B stimulated HUVEC, primary screen, cytotoxicity control for IL-1B NFkB translocation project, imaging, Hoechst nuclear count, IL-1B stimulus; 94,000 tested, 0.41% active; cell count reduction, % at 2 µM; HUVEC cell count loss;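 active means cell count reduction more than 3 SD above the screen-wide mean, cut at about 70% in these data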
Hits are given with their value.

What do the screens show for `CN1/C(=C\C(=O)c2ccco2)c2ccccc2CC1(C)C`?
NFkB transloc inh: 34; NFkB transloc pot: inactive; IL1B cytotox: inactive

Results for COc1ccccc1NC(=O)c1sc(NC(=O)c2ccco2)c(C#N)c1C ?
NFkB transloc inh: inactive; NFkB transloc pot: inactive; Insulin prom inh: 93; IL1B cytotox: inactive

How did COc1cccc(C2=NO[C@@H]3C(=O)N(c4ccc5c(c4)OCCO5)C(=O)[C@H]23)c1OC do in these assays?
NFkB transloc inh: inactive; NFkB transloc pot: inactive; Insulin prom inh: 80; IL1B cytotox: inactive

Results for CCOC(=O)c1cnc(SCC(=O)OC)nc1N ?
Insulin prom inh: inactive

What do the screens show for `CC(C)CCNC(=S)Nc1ccc(Br)cc1`?
Insulin prom inh: inactive

What do the screens show for `O=C(Cn1cnc2ccc(Cl)cc2c1=O)c1cccs1`?
NFkB transloc inh: inactive; NFkB transloc pot: inactive; Insulin prom inh: inactive; IL1B cytotox: inactive

Results for CCCc1cc(C(F)(F)F)c(C#N)c(=O)[nH]1 ?
NFkB transloc inh: inactive; NFkB transloc pot: inactive; Insulin prom inh: 68; IL1B cytotox: inactive

How did NC(=O)C1(N2CCCCC2)CCN(C2CC(=O)N(Cc3cccs3)C2=O)CC1 (stereo not given) do in these assays?
NFkB transloc inh: 32; NFkB transloc pot: inactive; Insulin prom inh: inactive; IL1B cytotox: inactive

Results for Cc1ccc(C(C)C)c(OCCNS(C)(=O)=O)c1 ?
NFkB transloc inh: inactive; NFkB transloc pot: inactive; Insulin prom inh: inconclusive; IL1B cytotox: 84

How did CCOc1ccc(CCNC(=O)C2=C(C)C(=O)OC23CCCCC3)cc1OCC do in these assays?
Insulin prom inh: inactive

What do the screens show for `C/C(Cc1ccccc1)=N\NC(=O)c1cccnc1`?
Insulin prom inh: inactive

How did COc1ccc(S(=O)(=O)Nc2ccc3c(c2)OCO3)cc1C do in these assays?
NFkB transloc inh: inactive; NFkB transloc pot: inactive; Insulin prom inh: 86; IL1B cytotox: inactive

How did O=C1/C(=C/c2cccc([N+](=O)[O-])c2)CCc2ccccc21 do in these assays?
Insulin prom inh: inactive

What do the screens show for `O=C(NCc1ccccc1)NC1CCCCC1`?
NFkB transloc inh: inactive; NFkB transloc pot: inactive; IL1B cytotox: inactive

Results for Cc1cc(=O)[nH]c2c1c(C)nn2-c1ccccc1 ?
Insulin prom inh: 61

Results for COc1ccc(C2C3=C(N=C4SCC(=O)N42)c2ccccc2CC3)cc1OC (stereo not given) ?
NFkB transloc inh: inactive; NFkB transloc pot: inactive; Insulin prom inh: inactive; IL1B cytotox: inactive

What do the screens show for `Cc1cc(S(=O)(=O)Nc2cccc(O)c2)c(C)s1`?
NFkB transloc inh: inactive; NFkB transloc pot: inactive; Insulin prom inh: inactive; IL1B cytotox: inactive

Results for CCCCNC(=S)Nc1ccccc1F ?
NFkB transloc inh: inactive; NFkB transloc pot: inactive; Insulin prom inh: inactive; IL1B cytotox: 89.6

Results for CC1CCN(C(=O)CSc2nnc(CNc3ccc(F)cc3)n2Cc2ccco2)CC1 ?
NFkB transloc inh: 32; NFkB transloc pot: inactive; IL1B cytotox: 84

How did COc1ccc(-c2nnc(N)s2)cc1 do in these assays?
NFkB transloc inh: inactive; NFkB transloc pot: inactive; Insulin prom inh: 75.0; IL1B cytotox: inactive

Results for Cc1ccc(Nc2c(-c3ccc(N4CCOCC4)cc3)nc3ncccn23)c(C)c1 ?
Insulin prom inh: 76

Results for CN(C)CCOc1cccc(Cl)c1 ?
Insulin prom inh: inactive

How did O=C(NCc1cccs1)C12CC3CC(CC(C3)C1)C2 do in these assays?
Insulin prom inh: 81.8

How did C=CCNc1c2c(nc3nnnn13)CCCC2 do in these assays?
Insulin prom inh: inactive

How did CCOCc1cn(CC(=O)c2ccc(Cl)cc2)c(C)nc1=N do in these assays?
NFkB transloc inh: inactive; NFkB transloc pot: inactive; Insulin prom inh: inactive; IL1B cytotox: 81.4

How did C=CCSc1nnc2c(n1)OC(c1ccco1)Nc1ccccc1-2 (stereo not given) do in these assays?
Insulin prom inh: inactive

How did Cc1cccc(C)c1Nc1c(-c2ccc(N3CCOCC3)cc2)nc2ncccn12 do in these assays?
Insulin prom inh: inactive

Results for COc1ccc(C2=NC(=O)/C(=C\c3cc(OC)c(OC)c(OC)c3)O2)cc1 ?
Insulin prom inh: inactive

Results for CC(C)NS(=O)(=O)c1ccc(CCC(=O)O)cc1 ?
NFkB transloc inh: inactive; NFkB transloc pot: inactive; Insulin prom inh: inactive; IL1B cytotox: inactive

Results for O=C(Cc1c(F)cccc1Cl)Nc1ccc(S(=O)(=O)NCC2CCCO2)cc1 (stereo not given) ?
Insulin prom inh: inactive

How did Cc1cc(C)cc(OCC(=O)Nc2ccc(F)cc2)c1 do in these assays?
NFkB transloc inh: inactive; NFkB transloc pot: inactive; Insulin prom inh: inactive; IL1B cytotox: 84.5

How did COc1ccccc1NC(=O)C(C)NS(=O)(=O)c1ccccc1 (stereo not given) do in these assays?
NFkB transloc inh: inactive; NFkB transloc pot: inactive; Insulin prom inh: inactive; IL1B cytotox: 73

How did CCOC(=O)COn1c(=O)c[n+]([O-])c2ccccc21 do in these assays?
NFkB transloc inh: inactive; NFkB transloc pot: inactive; Insulin prom inh: 100; IL1B cytotox: inactive

What do the screens show for `CCn1c(=O)cc(OCC(=O)NCc2cccs2)c2ccccc21`?
Insulin prom inh: inactive

How did COC(=O)c1cc(NC(=O)c2ccc(Cn3cc(Cl)cn3)o2)cc(C(=O)OC)c1 do in these assays?
NFkB transloc inh: inactive; NFkB transloc pot: inactive; Insulin prom inh: 93; IL1B cytotox: inactive

What do the screens show for `Cc1[nH]nc2ncc(C(=O)c3ccccc3O)cc12`?
NFkB transloc inh: inactive; NFkB transloc pot: inactive; Insulin prom inh: 80.0; IL1B cytotox: inactive

How did Clc1ccccc1N/N=C/c1ccc2c(c1)OCO2 do in these assays?
Insulin prom inh: 64.3

How did Cc1occc1C(=O)Nc1nn[nH]n1 do in these assays?
NFkB transloc inh: inactive; NFkB transloc pot: inactive; Insulin prom inh: 92; IL1B cytotox: inactive

Results for COc1ccc(Cl)cc1NC(=O)CC(C)c1ccccc1 (stereo not given) ?
NFkB transloc inh: 97; NFkB transloc pot: inactive; Insulin prom inh: inactive; IL1B cytotox: 80

How did CS(=O)(=O)N(CC(=O)N1CCCCCC1)c1ccc2c(c1)OCCO2 do in these assays?
NFkB transloc inh: inactive; NFkB transloc pot: inactive; Insulin prom inh: inactive; IL1B cytotox: inactive

How did CCOCc1cn(CC(=O)c2ccc([N+](=O)[O-])cc2)c(C)nc1=N do in these assays?
NFkB transloc inh: inactive; NFkB transloc pot: inactive; Insulin prom inh: inactive; IL1B cytotox: inactive

What do the screens show for `COc1ccc(N2CCN(C(=O)C3(C)CC3(Cl)Cl)CC2)cc1` (stereo not given)?
Insulin prom inh: inactive

What do the screens show for `Oc1ccc(CN2CCc3ccccc3C2)c2cccnc12`?
NFkB transloc inh: inactive; NFkB transloc pot: inactive; Insulin prom inh: inactive; IL1B cytotox: inactive

What do the screens show for `O=C(Cn1nc(Cc2ccncc2)c2ccccc2c1=O)N1CCc2ccccc2C1`?
NFkB transloc inh: inactive; NFkB transloc pot: 72; IL1B cytotox: inactive

Results for Cn1c(SCc2ccccc2F)nnc1-c1ccccn1 ?
Insulin prom inh: inactive
